Laboratory results: PubChem BioAssay (NCI)
Compounds without any hit were thinned out: in the full panel of roughly 79,000, 15% have a hit. Activity calls are given as the source filed them. No stated cut-off is given here; in the data, active means growth inhibition above about 70%; inactive means the rest.

What was measured:
[1] = NCI Yeast Anticancer Drug Screen. Data for the rad50 strain (AID 155);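 further: 0% = growth of vehicle-only cultures of the same strain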; conditions: S. cerevisiae rad50 strain growth inhibition, stronger effect = higher value
Method in brief: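 Growth of the mutant yeast was measured after compound exposure and referenced to vehicle-treated cultures.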

[2] = NCI Yeast Anticancer Drug Screen. Data for the mec2-1 strain (AID 157); conditions: S. cerevisiae mec2-1 strain, stronger effect = higher value
Method in brief: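 Test agents were screened against the mec2-1 yeast strain, with defined DNA repair or cell cycle alteration. Growth was scored as inhibition against vehicle-only controls.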

[3] = NCI Yeast Anticancer Drug Screen. Data for the sgs1 mgt1 strain (AID 161);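 further: 0% = growth of cultures given vehicle only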; conditions: S. cerevisiae sgs1 mgt1 strain, stronger effect = higher value
Method in brief: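 Inhibition of yeast growth, normalised to vehicle-treated controls, is reported for a strain bearing genetic alterations in DNA damage repair.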

[4] = NCI Yeast Anticancer Drug Screen. Data for the cln2 rad14 strain (AID 165);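 further: 0% = growth equal to vehicle treated cultures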; conditions: S. cerevisiae cln2 rad14 strain, stronger effect = higher value
Method in brief: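 Growth of compound-exposed yeast (cln2 rad14 genotype) measured and expressed as inhibition relative to vehicle.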

[5] = NCI Yeast Anticancer Drug Screen. Data for the bub3 strain (AID 167); conditions: S. cerevisiae bub3 mutant strain, stronger effect = higher value
Method in brief: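 Whole-cell yeast assay. The mutant strain was incubated with compounds, and growth inhibition was determined by comparison with vehicle-treated cells.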

[6] = NCI Yeast Anticancer Drug Screen. Data for the mlh1 rad18 strain (AID 175); conditions: S. cerevisiae mlh1 rad18 strain growth inhibition, stronger effect = higher value
Method in brief: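 In this whole-cell yeast screen, a strain with altered DNA damage repair is challenged with compound, and its growth is measured against matched vehicle-treated controls.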

[7] = at 5.0 µM (retest, dose inferred, filed as 0.5)
[8] = at 50.0 µM (retest, dose inferred, filed as 5.0)

Measured: growth inhibition

ClCc1c(-c2ccccc2)oc(-c2ccccc2)c1CCl
inactive: [1]; [7] 0% | [1]; [8] 49% | [1]; at 50.0 µM 32.6% | [2]; [7] 1% | [2]; [8] 64% | [2]; at 50.0 µM 34% | [3]; [7] 6% | [3]; at 50.0 µM 68.8% | [4]; [7] 1% | [4]; [8] 38% | [4]; at 50.0 µM 21.9% | [5]; [7] 1% | [5]; [8] 40% | [5]; at 50.0 µM 8.25% | [6]; [7] 1%
active: [3]; [8] 72% | [6]; [8] 86% | [6]; at 50.0 µM 73.4%

C/C=C/C1=C(Cl)C(=O)[C@@H](Cl)[C@@]1(O)C(=O)OC
inactive: [1]; [7] 48% | [2]; [7] 61% | [4]; [7] 21% | [5]; [7] 66%
active: [1]; [8] 97% | [1]; at 50.0 µM 87% | [2]; [8] 99% | [2]; at 50.0 µM 90.1% | [3]; [7] 78% | [3]; [8] 99% | [3]; at 50.0 µM 91% | [4]; [8] 97% | [4]; at 50.0 µM 79.2% | [5]; [8] 95% | [5]; at 50.0 µM 87.3% | [6]; [7] 85% | [6]; [8] 99% | [6]; at 50.0 µM 90.2%

Cc1ccc(-c2c(N)[n+]([O-])c3ccccc3[n+]2[O-])cc1
inactive: [1]; [7] 34% | [2]; [7] 32% | [3]; [7] 47% | [4]; [7] 46% | [5]; [7] 54%
active: [1]; [8] 95% | [1]; at 50.0 µM 99.3% | [2]; [8] 99% | [2]; at 50.0 µM 99.3% | [3]; [8] 100% | [3]; at 50.0 µM 99.2% | [4]; [8] 98% | [4]; at 50.0 µM 98.3% | [5]; [8] 99% | [5]; at 50.0 µM 99.2% | [6]; [7] 81% | [6]; [8] 99% | [6]; at 50.0 µM 99%

COC(=O)c1cccc2cccc(C(=O)Nc3ccc(C)cc3C)c12
active: [1]; [7] 74% | [1]; [8] 99% | [1]; at 50.0 µM 86.2% | [2]; [7] 79% | [2]; [8] 99% | [2]; at 50.0 µM 91.9% | [3]; [8] 99% | [3]; at 50.0 µM 83.2% | [4]; [8] 99% | [4]; at 50.0 µM 87.7% | [5]; [7] 76% | [5]; [8] 92% | [5]; at 50.0 µM 90.5% | [6]; [7] 90% | [6]; [8] 99% | [6]; at 50.0 µM 89.7%
inactive: [3]; [7] 60% | [4]; [7] 33%

CCCCCCC(=O)CCCCCC/C=C\CC1OC(=O)C(N)(CO)C1O (stereo not given)
active: [1]; [8] 98% | [1]; at 50.0 µM 91.5% | [2]; [8] 99% | [2]; at 50.0 µM 93.5% | [3]; [8] 98% | [3]; at 50.0 µM 93.2% | [4]; [8] 98% | [4]; at 50.0 µM 90% | [5]; [7] 80% | [5]; [8] 98% | [5]; at 50.0 µM 91% | [6]; [8] 98% | [6]; at 50.0 µM 91.5%
inactive: [1]; [7] 34% | [2]; [7] 45% | [3]; [7] 43% | [4]; [7] 55% | [6]; [7] 58%
